# Measurements published in article PMC7862700, “An all-to-all approach to the identification of sequence-specific readers for epigenetic DNA modifications on cytosine”.
# Assays:
# Test in all cases: DAPPL (digital affinity profiling via proximity ligation, sequencing); 10 mM Tris-HCl pH 7.5, 50 mM NaCl, 1 mM DTT, 4% glycerol, room temperature, 30 min; GST-TFs on glutathione beads, 16-mer random dsDNA library, 0.1% formaldehyde crosslink after washing; high values mean tight binding
# FEV = biological target: T1, FEV (Homo sapiens, UniProt Q99581 1-238); details: protein: recombinant; tags: N-terminal GST; dsDNA, one strand shown
# T1 sequence: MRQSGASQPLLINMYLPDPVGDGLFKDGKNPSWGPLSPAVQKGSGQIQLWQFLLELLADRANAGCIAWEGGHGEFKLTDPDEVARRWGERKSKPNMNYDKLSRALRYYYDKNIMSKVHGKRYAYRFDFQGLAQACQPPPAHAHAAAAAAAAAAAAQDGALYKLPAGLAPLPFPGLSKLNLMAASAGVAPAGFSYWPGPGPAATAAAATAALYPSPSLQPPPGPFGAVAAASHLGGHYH
# Procedure, shortened: (§1)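 Pools were built from human transcription factors expressed in yeast as GST fusions, captured on glutathione beads and DNA-barcoded, along with a tag-only sample. Incubation with 200 nmole of a 16-mer random double-stranded DNA library lasted 30 min at room temperature in Tris/NaCl/DTT/glycerol buffer, and was followed by washing, 0.1% formaldehyde crosslinking, proximity ligation, PCR amplification and Illumina NextSeq500 sequencing. Binding signal is the quotient of each hexamer's read frequency for a factor and its frequency for the tag-only sample.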
# ETV5 = ETV5 (Homo sapiens, UniProt P41161 1-510); details: protein: recombinant; tags: N-terminal GST; dsDNA, one strand shown
# Procedure, shortened: as §1
# HSF1 = HSF1 (Homo sapiens, UniProt Q00613 1-529); details: protein: recombinant; tags: N-terminal GST; chain copies: 3; dsDNA, one strand shown
# Procedure, shortened: as §1
# SPIC = biological target: T2, SPIC (Homo sapiens, UniProt Q8N5J4 1-248); details: protein: recombinant; tags: N-terminal GST; dsDNA, one strand shown
# T2 sequence: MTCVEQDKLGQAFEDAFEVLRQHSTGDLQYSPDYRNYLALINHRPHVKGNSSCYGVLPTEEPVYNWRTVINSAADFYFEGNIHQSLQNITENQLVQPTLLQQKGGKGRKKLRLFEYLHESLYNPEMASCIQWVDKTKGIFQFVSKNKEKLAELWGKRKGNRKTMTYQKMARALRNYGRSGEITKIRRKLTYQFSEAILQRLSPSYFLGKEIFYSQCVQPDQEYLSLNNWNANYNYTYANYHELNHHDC
# Procedure, shortened: as §1
# ELF4 = ELF4 (Homo sapiens, UniProt Q99607 1-663); details: protein: recombinant; tags: N-terminal GST; dsDNA, one strand shown
# Procedure, shortened: as §1
# ELK4 = biological target: T3, ELK4 (Homo sapiens, UniProt P28324-2 1-405); details: protein: recombinant; tags: N-terminal GST; dsDNA, one strand shown
# T3 sequence: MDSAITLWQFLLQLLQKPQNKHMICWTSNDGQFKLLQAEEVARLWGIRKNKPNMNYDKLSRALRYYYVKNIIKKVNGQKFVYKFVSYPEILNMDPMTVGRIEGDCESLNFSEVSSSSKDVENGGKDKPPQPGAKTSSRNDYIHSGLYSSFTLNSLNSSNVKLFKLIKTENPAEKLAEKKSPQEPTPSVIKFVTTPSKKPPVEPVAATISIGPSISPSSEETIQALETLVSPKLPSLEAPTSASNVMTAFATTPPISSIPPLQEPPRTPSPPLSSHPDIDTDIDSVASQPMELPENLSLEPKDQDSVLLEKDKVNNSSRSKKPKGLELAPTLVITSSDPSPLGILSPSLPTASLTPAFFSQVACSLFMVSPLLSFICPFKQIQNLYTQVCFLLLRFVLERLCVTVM
# Procedure, shortened: as §1
# ETV2 = biological target: T4, ETV2 (Homo sapiens, UniProt O00321 1-342); details: protein: recombinant; tags: N-terminal GST; dsDNA, one strand shown
# T4 sequence: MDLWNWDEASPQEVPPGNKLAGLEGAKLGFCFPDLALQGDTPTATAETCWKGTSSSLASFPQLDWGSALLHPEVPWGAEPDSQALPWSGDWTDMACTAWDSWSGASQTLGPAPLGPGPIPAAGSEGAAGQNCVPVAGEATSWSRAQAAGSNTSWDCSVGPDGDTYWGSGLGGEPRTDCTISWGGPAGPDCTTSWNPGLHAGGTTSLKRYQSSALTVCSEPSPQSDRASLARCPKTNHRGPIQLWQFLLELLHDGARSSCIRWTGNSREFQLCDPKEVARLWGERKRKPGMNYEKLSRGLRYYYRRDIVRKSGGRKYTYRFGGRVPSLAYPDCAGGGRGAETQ
# Procedure, shortened: as §1
# ELF3 = biological target: T5, ELF3 (Homo sapiens, UniProt P78545 1-371); details: protein: recombinant; tags: N-terminal GST; dsDNA, one strand shown
# T5 sequence: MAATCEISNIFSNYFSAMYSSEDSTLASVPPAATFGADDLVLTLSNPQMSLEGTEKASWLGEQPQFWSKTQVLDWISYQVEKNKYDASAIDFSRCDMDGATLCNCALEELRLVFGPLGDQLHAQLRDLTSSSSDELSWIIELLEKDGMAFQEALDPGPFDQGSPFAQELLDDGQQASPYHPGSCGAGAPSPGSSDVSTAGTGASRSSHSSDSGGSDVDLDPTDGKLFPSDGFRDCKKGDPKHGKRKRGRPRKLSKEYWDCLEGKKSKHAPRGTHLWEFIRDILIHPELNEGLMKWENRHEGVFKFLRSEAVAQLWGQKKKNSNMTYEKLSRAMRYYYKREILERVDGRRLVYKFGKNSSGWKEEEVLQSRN
# Procedure, shortened: as §1
# CRX = CRX (Homo sapiens, UniProt O43186 1-299); details: protein: recombinant; tags: N-terminal GST; dsDNA, one strand shown
# Procedure, shortened: as §1
# ETV1 = ETV1 (Homo sapiens, UniProt P50549 1-477); details: protein: recombinant; tags: N-terminal GST; dsDNA, one strand shown
# Procedure, shortened: as §1
# ERF = biological target: T6, ERF (Homo sapiens, UniProt P50548 1-548); details: protein: recombinant; tags: N-terminal GST; dsDNA, one strand shown
# T6 sequence: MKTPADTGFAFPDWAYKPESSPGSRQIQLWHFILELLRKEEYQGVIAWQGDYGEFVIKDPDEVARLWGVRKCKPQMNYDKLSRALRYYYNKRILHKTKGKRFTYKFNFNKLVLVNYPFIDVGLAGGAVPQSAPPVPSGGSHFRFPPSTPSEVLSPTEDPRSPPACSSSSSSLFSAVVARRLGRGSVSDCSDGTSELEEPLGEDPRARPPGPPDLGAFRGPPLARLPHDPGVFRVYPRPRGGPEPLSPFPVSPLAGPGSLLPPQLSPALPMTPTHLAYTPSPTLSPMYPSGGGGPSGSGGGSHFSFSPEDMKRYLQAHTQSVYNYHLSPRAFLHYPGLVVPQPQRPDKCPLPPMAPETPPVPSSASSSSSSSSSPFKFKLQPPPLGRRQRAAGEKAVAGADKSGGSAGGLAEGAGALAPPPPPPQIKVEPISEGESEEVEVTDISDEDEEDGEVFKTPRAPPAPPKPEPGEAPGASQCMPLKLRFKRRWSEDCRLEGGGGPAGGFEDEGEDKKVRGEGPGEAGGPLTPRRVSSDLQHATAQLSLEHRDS
# Procedure, shortened: as §1
# ETV3L = biological target: T7, ETV3L (Homo sapiens, UniProt Q6ZN32 1-361); details: protein: recombinant; tags: N-terminal GST; dsDNA, one strand shown
# T7 sequence: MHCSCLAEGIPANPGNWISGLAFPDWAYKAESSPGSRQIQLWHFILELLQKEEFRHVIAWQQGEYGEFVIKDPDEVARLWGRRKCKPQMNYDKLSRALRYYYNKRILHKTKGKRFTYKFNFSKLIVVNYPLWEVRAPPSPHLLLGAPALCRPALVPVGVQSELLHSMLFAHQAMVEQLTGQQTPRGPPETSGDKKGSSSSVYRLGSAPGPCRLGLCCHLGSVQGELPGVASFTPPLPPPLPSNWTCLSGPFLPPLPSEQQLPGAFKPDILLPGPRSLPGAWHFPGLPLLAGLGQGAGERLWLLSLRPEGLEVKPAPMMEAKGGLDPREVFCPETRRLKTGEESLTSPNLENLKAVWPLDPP
# Procedure, shortened: as §1
# ETS2 = biological target: T8, ETS2 (Homo sapiens, UniProt P15036 1-469); details: protein: recombinant; tags: N-terminal GST; dsDNA, one strand shown
# T8 sequence: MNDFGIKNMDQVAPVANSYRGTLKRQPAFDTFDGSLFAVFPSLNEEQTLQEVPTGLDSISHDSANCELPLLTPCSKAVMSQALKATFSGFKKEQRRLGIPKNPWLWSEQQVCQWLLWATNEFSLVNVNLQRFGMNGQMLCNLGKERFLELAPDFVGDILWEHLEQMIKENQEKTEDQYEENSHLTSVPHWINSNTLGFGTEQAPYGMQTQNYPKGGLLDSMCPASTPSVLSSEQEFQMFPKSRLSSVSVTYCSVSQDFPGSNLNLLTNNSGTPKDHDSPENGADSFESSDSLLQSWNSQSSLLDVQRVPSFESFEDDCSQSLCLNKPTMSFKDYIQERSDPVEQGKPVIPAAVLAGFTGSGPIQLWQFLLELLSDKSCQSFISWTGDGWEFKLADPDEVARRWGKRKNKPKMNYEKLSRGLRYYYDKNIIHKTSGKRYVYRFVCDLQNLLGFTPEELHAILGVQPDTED
# Procedure, shortened: as §1
# SPDEF = biological target: T9, SPDEF (Homo sapiens, UniProt O95238 1-335); details: protein: recombinant; tags: N-terminal GST; dsDNA, one strand shown
# T9 sequence: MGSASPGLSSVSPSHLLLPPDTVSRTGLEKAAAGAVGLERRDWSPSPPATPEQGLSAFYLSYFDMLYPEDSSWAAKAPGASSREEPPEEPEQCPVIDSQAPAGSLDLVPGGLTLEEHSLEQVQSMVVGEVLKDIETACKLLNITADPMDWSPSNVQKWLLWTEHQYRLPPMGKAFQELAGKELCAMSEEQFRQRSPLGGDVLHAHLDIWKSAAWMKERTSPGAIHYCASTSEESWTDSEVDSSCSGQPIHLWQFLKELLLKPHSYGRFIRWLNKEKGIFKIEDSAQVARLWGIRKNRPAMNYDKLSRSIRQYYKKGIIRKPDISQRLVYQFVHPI
# Procedure, shortened: as §1
# ETV7 = biological target: T10, ETV7 (Homo sapiens, UniProt Q9Y603 1-341); details: protein: recombinant; tags: N-terminal GST; dsDNA, one strand shown
# T10 sequence: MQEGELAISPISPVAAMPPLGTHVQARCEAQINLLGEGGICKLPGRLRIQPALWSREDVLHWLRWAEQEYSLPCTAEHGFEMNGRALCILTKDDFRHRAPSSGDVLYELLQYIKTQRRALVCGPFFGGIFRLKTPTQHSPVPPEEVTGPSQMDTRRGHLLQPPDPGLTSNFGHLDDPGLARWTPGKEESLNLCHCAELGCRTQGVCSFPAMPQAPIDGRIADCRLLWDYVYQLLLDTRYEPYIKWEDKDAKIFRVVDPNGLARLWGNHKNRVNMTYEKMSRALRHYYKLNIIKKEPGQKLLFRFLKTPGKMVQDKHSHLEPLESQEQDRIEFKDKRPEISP
# Procedure, shortened: as §1
# ELF5 = biological target: T11, ELF5 (Homo sapiens, UniProt Q9UKW6-2 1-255); details: protein: recombinant; tags: N-terminal GST; dsDNA, one strand shown
# T11 sequence: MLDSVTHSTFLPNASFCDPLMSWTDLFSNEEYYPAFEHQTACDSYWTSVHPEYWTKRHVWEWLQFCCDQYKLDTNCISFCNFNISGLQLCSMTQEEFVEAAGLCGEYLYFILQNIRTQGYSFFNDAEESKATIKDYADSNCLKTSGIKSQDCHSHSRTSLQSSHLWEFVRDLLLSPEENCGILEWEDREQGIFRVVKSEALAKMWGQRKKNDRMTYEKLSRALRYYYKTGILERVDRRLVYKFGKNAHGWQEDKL
# Procedure, shortened: as §1
# ETV3 = biological target: T12, ETV3 (Homo sapiens, UniProt P41162-2 1-143); details: protein: recombinant; tags: N-terminal GST; dsDNA, one strand shown
# T12 sequence: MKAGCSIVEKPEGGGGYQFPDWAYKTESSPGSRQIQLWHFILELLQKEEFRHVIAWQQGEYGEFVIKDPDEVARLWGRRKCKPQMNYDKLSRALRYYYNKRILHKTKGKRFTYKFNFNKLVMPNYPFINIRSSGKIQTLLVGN
# Procedure, shortened: as §1
# ETV6 = ETV6 (Homo sapiens, UniProt P41212 1-452); details: protein: recombinant; tags: N-terminal GST; dsDNA, one strand shown
# Procedure, shortened: as §1
# Chain of CRX (O43186 whole entry): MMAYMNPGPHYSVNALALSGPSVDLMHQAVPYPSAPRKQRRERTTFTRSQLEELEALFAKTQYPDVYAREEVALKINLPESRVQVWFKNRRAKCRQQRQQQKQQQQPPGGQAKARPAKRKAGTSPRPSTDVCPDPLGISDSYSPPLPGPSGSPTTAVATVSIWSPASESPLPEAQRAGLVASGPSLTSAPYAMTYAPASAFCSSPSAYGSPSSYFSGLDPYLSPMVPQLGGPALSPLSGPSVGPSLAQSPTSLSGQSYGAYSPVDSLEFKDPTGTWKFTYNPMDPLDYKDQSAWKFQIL
# Chain of HSF1 (Q00613 whole entry): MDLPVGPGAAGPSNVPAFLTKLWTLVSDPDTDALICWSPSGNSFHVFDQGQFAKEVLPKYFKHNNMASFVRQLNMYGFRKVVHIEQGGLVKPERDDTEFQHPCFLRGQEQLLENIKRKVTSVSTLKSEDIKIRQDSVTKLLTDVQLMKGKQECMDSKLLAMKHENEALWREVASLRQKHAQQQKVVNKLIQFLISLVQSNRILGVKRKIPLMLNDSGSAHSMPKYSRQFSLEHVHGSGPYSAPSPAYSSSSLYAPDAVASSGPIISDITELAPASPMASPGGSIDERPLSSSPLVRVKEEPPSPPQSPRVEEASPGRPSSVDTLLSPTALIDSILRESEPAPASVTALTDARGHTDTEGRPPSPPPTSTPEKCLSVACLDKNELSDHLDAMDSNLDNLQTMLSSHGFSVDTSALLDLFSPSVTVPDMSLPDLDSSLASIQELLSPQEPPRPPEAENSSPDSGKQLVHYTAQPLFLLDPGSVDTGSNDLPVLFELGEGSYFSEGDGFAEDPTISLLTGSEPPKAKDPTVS
# Chain of ETV5 (P41161 whole entry): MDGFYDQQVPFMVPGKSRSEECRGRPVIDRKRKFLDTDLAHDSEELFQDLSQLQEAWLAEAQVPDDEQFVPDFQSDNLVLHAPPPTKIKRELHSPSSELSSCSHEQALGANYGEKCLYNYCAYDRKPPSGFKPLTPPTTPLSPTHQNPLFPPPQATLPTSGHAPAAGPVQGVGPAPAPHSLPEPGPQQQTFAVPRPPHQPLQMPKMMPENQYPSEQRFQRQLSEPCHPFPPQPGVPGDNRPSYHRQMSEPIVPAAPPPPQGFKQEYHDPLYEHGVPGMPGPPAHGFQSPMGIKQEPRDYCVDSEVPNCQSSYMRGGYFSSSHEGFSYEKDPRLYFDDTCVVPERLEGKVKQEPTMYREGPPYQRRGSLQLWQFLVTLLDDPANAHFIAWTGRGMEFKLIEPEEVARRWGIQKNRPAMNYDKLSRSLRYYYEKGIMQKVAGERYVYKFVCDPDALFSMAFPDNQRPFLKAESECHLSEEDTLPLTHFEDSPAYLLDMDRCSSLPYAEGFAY
# Chain of ETV6 (P41212 whole entry): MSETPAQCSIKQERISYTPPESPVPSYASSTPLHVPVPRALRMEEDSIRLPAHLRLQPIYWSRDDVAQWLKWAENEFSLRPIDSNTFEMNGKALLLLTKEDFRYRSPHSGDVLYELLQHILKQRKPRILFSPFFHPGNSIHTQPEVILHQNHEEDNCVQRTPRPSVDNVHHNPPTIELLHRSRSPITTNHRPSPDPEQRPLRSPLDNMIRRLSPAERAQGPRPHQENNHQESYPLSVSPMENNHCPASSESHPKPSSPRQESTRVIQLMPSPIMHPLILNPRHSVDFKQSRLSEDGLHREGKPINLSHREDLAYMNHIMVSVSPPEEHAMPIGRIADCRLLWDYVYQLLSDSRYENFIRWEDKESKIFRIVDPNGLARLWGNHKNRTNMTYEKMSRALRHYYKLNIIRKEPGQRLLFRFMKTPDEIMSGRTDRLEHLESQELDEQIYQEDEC
# Chain of ELF4 (Q99607 whole entry): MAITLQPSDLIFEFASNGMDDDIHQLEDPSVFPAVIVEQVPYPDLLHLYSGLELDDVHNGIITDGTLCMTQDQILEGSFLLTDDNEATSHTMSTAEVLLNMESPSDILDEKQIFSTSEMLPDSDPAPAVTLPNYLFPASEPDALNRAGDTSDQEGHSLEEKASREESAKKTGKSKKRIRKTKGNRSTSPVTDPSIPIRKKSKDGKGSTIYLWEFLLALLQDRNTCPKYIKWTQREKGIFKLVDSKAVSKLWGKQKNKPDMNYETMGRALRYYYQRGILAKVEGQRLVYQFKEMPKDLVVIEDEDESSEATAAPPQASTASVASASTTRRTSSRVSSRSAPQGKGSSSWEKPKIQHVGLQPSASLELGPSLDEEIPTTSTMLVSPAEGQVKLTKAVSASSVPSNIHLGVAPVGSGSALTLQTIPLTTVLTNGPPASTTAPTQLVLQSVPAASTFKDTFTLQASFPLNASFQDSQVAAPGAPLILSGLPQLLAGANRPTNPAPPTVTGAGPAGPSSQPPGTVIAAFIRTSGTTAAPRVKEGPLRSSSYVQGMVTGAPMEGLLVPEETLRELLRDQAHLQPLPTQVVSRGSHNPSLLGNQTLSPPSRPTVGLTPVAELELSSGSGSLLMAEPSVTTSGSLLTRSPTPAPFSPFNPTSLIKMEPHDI
# Chain of ETV1 (P50549 whole entry): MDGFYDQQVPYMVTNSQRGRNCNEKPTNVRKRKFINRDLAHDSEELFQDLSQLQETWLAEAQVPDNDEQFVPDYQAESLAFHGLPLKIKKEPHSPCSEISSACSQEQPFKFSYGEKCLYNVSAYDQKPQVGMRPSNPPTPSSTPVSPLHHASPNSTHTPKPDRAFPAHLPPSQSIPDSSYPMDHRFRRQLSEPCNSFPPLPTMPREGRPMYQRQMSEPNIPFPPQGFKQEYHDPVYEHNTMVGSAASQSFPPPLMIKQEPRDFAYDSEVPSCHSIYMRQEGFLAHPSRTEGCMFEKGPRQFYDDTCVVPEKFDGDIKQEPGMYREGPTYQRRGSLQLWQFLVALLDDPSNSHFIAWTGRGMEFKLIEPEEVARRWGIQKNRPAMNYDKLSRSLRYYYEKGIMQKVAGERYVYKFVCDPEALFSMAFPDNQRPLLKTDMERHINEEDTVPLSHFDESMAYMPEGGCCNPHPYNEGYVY
sequence,measurement,setting,value
CGCCCT,binding signal,FEV,"1.37 fold enrichment (6-mer frequency, TF over GST control)"
same,binding signal,ETV5,"1.29 fold enrichment (6-mer frequency, TF over GST control)"
same,binding signal,HSF1,"1.13 fold enrichment (6-mer frequency, TF over GST control)"
same,binding signal,SPIC,"1.21 fold enrichment (6-mer frequency, TF over GST control)"
same,binding signal,ELF4,"1.47 fold enrichment (6-mer frequency, TF over GST control)"
same,binding signal,ELK4,"1.1 fold enrichment (6-mer frequency, TF over GST control)"
same,binding signal,ETV2,"1.4 fold enrichment (6-mer frequency, TF over GST control)"
same,binding signal,ELF3,"1.04 fold enrichment (6-mer frequency, TF over GST control)"
same,binding signal,CRX,"1.11 fold enrichment (6-mer frequency, TF over GST control)"
same,binding signal,ETV1,"1.37 fold enrichment (6-mer frequency, TF over GST control)"
same,binding signal,ERF,"1.37 fold enrichment (6-mer frequency, TF over GST control)"
same,binding signal,ETV3L,"1.34 fold enrichment (6-mer frequency, TF over GST control)"
same,binding signal,ETS2,"1.38 fold enrichment (6-mer frequency, TF over GST control)"
same,binding signal,SPDEF,"1.31 fold enrichment (6-mer frequency, TF over GST control)"
same,binding signal,ETV7,"1.51 fold enrichment (6-mer frequency, TF over GST control)"
same,binding signal,ELF5,"1.22 fold enrichment (6-mer frequency, TF over GST control)"
same,binding signal,ETV3,"1.34 fold enrichment (6-mer frequency, TF over GST control)"
same,binding signal,ETV6,"1.31 fold enrichment (6-mer frequency, TF over GST control)"
